This note sets out measurements from PubChem BioAssay.

Active and inactive are the calls of the source. Unless noted, how the calls were made is not given here.

Assay [1] is described as follows: kinase inhibitors against Plasmodium liver-stage infection, cell-based, known kinase inhibitor set, luminescence, hepatoma host viability (AID 624392).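 Further: infected cells incubated roughly two days before readout.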 Conditions: Plasmodium liver stage in hepatoma cells, luciferase luminescence, concentration not given here; liver cell % of control: measured here: host liver cell viability; parasite % of control: stronger effect = lower value.

The nature of assay [2]: modulators of glucocorticoid suppression of NF-kB, cell-based, luciferase, IL-1B stimulus, dexamethasone (AID 624486).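 On percent of negative control (+Dex): 100% = mean signal of vehicle control wells on the plate.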 Conditions: NF-kB luciferase reporter, IL-1B + dexamethasone, luminescence; percent of negative control (+Dex): actives lie on both sides, concentration not given here; z-score: measured here: IL-1B alone, no Dex. (A reporter such as luciferase makes a cellular process visible.)

Assay [3] is described as follows: kinase inhibitors altering Pseudomonas killing of worms, whole organism (AID 651566).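 Further: tested at 14 µM; sign flipped so higher z means a lower ratio.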 The following applies: C. elegans killed by P. aeruginosa, survival ratio.
Assay [4] in a line: activators of macrophage pro-inflammatory response, cell-based, murine, luminescence (AID 652131). Conditions: murine macrophage pro-inflammatory reporter, stronger effect = higher value.
Assay [5] has as its target Cellular tumor antigen p53 (Homo sapiens) (UniProt P04637). The experiment in a line: kinase inhibitors altering GFP-p53 stability in HPV16-positive cells, imaging, known kinase inhibitor set, EGFP/DsRed ratio (AID 1053116).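 Further: cells exposed to compounds for 24 h at 37 °C before reading.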 Conditions: stronger effect = higher value; EGFP object count: measured here: GFP-p53 positive objects count.
Assay [6] can be described thus: IRF3 reporter activation in THP-1 macrophages, cell-based, PMA-stimulated THP-1, luminescence (AID 1053176). Conditions: PMA-differentiated THP-1, IRF3 reporter luminescence; stronger effect = higher value.
Assay [7] can be described thus: survival rescue of mitochondrial mutant cells in low glucose, primary screen, MELAS cybrids, Rieske KO mouse fibroblasts, CellTiter-Glo (AID 1508586;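 active means mean z-score across replicates of 1.96 or higher in either the MELAS or the Rieske mutant cell line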;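 further: z relative to plate mean and SD of compound and empty wells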). A general note: Cellular ATP, detected with luciferase, serves as a proxy for viable cell number.
The mark [8] stands for this setting: MELAS cybrid survival, CellTiter-Glo 48 h, stronger effect = higher value.
[9] abbreviates: Rieske KO mouse fibroblast survival, CellTiter-Glo 72 h.

Chain of Cellular tumor antigen p53 (Homo sapiens) (P04637 whole entry, looked up): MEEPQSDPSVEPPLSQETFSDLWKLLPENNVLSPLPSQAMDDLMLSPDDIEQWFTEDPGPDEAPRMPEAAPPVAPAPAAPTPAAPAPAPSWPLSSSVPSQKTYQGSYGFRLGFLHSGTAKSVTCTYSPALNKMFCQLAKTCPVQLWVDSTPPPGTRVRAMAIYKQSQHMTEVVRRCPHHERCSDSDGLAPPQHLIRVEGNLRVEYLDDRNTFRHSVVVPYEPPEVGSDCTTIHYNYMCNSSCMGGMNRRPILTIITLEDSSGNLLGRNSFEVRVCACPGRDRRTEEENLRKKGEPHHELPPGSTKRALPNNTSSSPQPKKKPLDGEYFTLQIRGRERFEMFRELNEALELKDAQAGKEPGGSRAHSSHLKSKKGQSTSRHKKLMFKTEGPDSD

Take `Cc1ccc(NC(=O)c2ccnc(N3CCCC3)c2)cc1-c1ccc(C(=O)NCC2CC2)cc1`: in assay [1], the liver cell % of control was 90.4%. Further, in assay [1], the parasite % of control was 91.3% (inactive). Moreover, the percent of negative control (+Dex) in assay [2] was 104% (inactive). In addition, the z-score was 0.86 in assay [2]; -0.79 (inactive) in assay [3]; -0.27 (inactive) in assay [4]; -0.285 (inactive) in assay [7] (setting [8]); -0.118 in assay [7] (setting [9]). For the same molecule, the EGFP object count in assay [5] amounted to 6. Further, the EGFP/DsRed ratio in assay [5] was 0.0951 (inactive). In addition, the fraction signal in assay [6] was -0.0005 (inactive).
As for `COc1ccccc1Nc1ncc(-c2ccccc2)o1`, in assay [1], the liver cell % of control was 121%. Besides, the parasite % of control in assay [1] was 132% (inactive). Besides, the percent of negative control (+Dex) in assay [2] was 243% (active). Further, the z-score in assay [2] is 9.37; in assay [3] it was -1.29 (inactive); in assay [4], 5.36 (inactive); in assay [7] (setting [8]), 0.853 (inactive); in assay [7] (setting [9]), -0.618. In assay [5], the EGFP object count is 8.5. The EGFP/DsRed ratio in assay [5] is 0.173 (inactive). Moreover, the fraction signal in assay [6] is 0.001 (inactive).
The molecule `C[C@@H](Oc1cc(-n2cnc3ccc(OC[C@@H](O)CO)cc32)sc1C(N)=O)c1ccccc1Cl` had a liver cell % of control in assay [1] of 94.6%. Also, the parasite % of control in assay [1] is 81.9% (inactive). Further, the percent of negative control (+Dex) in assay [2] is 90% (inactive). In addition, the z-score was -0.93 in assay [2]; 0.155 (inactive) in assay [3]; -1.41 (inactive) in assay [4]; -0.759 (inactive) in assay [7] (setting [8]); 0.965 in assay [7] (setting [9]). The EGFP object count in assay [5] was 5. Further, the EGFP/DsRed ratio in assay [5] was 0.0656 (inactive). Further, the fraction signal in assay [6] was -0.0045 (inactive).
As for `CS(=O)(=O)Nc1ccc(-c2cc(-c3ccccc3)cc(C(N)=O)c2N)cc1`, the liver cell % of control in assay [1] turned out to be 89.1%. Further, the parasite % of control in assay [1] is 126% (inactive). Moreover, the percent of negative control (+Dex) in assay [2] is 88% (inactive). Also, the z-score was -0.23 in assay [2]; 1.28 (inactive) in assay [3]; -1.08 (inactive) in assay [4]; 0.927 (inactive) in assay [7] (setting [8]); 0.162 in assay [7] (setting [9]). In assay [5], the EGFP object count was found to be 2. Besides, the EGFP/DsRed ratio in assay [5] was 0.102 (inactive). Further, the fraction signal in assay [6] was -0.0055 (inactive).
In turn, `O=C(O[C@H]1CN[C@H](C#Cc2cc3ncnc(Nc4ccc5c(cnn5Cc5ccccc5)c4)c3s2)C1)N1CCOCC1` came in with a liver cell % of control in assay [1] of 118%. Besides, the parasite % of control in assay [1] was 137% (inactive). Also, the percent of negative control (+Dex) in assay [2] was 58% (inactive). In addition, the z-score in assay [2] is -2.13; in assay [3], 1.08 (inactive); in assay [4], -0.862 (inactive); in assay [7] (setting [8]), 0.875 (inactive); in assay [7] (setting [9]) it was -0.356. Besides, the EGFP object count in assay [5] was determined as 3. Besides, the EGFP/DsRed ratio in assay [5] was 0.0849 (inactive). In addition, the fraction signal in assay [6] is -0.0115 (inactive).
Molecule `Nc1ncc(-c2cccc(S(N)(=O)=O)c2)c2scc(-c3ccc(F)c(Cl)c3)c12` had a liver cell % of control in assay [1] of 86.2%. The parasite % of control in assay [1] was 63% (inactive). Moreover, the percent of negative control (+Dex) in assay [2] was 101% (inactive). For the same molecule, the z-score is -0.045 in assay [2]; 0.425 (inactive) in assay [3]; 0.178 (inactive) in assay [4]; -0.767 (inactive) in assay [7] (setting [8]); -0.224 in assay [7] (setting [9]). Also, the EGFP object count in assay [5] was found to be 7. Besides, the EGFP/DsRed ratio in assay [5] was 0.225 (inactive). Moreover, the fraction signal in assay [6] is -0.008 (inactive).
Molecule `c1ccc(Nc2ncc(-c3ccccc3)o2)cc1` registered a liver cell % of control in assay [1] of 98.7%. Besides, the parasite % of control in assay [1] was 93.5% (inactive). In assay [2], the percent of negative control (+Dex) is 246% (active). Also, the z-score in assay [2] is 11.2; in assay [3] it was -1.27 (inactive); in assay [4], 0.128 (inactive); in assay [7] (setting [8]) it was 1.22 (inactive); in assay [7] (setting [9]), -0.446. Besides, the EGFP object count in assay [5] worked out at 5. Also, the EGFP/DsRed ratio in assay [5] was 0.0918 (inactive). Besides, in assay [6], the fraction signal was -0.011 (inactive).
`Nc1nonc1-c1nc2cnccc2n1C1CCCCC1` registered a liver cell % of control in assay [1] of 69%. Besides, the parasite % of control in assay [1] was 61.4% (inactive). Also, in assay [2], the percent of negative control (+Dex) is 29.5% (active). The z-score in assay [2] was -7.08; in assay [3], -0.155 (inactive); in assay [4] it was -0.857 (inactive); in assay [7] (setting [8]), -0.132 (inactive); in assay [7] (setting [9]), -0.207. In assay [5], the EGFP object count was found to be 3.5. For the same molecule, the EGFP/DsRed ratio in assay [5] is 0.0658 (inactive). In assay [6], the fraction signal is -0.002 (inactive).
The molecule `CCn1c(-c2nonc2N)nc2c(C#CCN)ncc(OCCCN)c21` returned a liver cell % of control in assay [1] of 63.5%. Besides, the parasite % of control in assay [1] was 112% (inactive). For the same molecule, in assay [2], the percent of negative control (+Dex) is 85% (inactive). In addition, the z-score in assay [2] is -0.55; in assay [3] it was -0.71 (inactive); in assay [4], 3.14 (inactive); in assay [7] (setting [8]) it was -0.193 (inactive); in assay [7] (setting [9]), -0.317. Also, in assay [5], the EGFP object count came out at 6. The EGFP/DsRed ratio in assay [5] is 0.152 (inactive). The fraction signal in assay [6] was -0.008 (inactive).
For the molecule `O=C1NC(=O)C(c2ccc(Cl)cc2)=C1Nc1ccc(Cl)c(C(=O)O)c1`, in assay [1], the liver cell % of control was 104%. The parasite % of control in assay [1] was 127% (inactive). Besides, the percent of negative control (+Dex) in assay [2] was 92% (inactive). Besides, the z-score is 0.785 in assay [2]; 0.035 (inactive) in assay [3]; 0.277 (inactive) in assay [4]; -0.525 (inactive) in assay [7] (setting [8]); -0.308 in assay [7] (setting [9]). Further, the EGFP object count in assay [5] was determined as 4. The EGFP/DsRed ratio in assay [5] is 0.0822 (inactive). In addition, the fraction signal in assay [6] is -0.003 (inactive).
`Cc1ccc(C(=O)NC(C)C)cc1-c1ccc(C(=O)NCC2CC2)cc1` returned a liver cell % of control in assay [1] of 90%. Further, the parasite % of control in assay [1] is 124% (inactive). Besides, the percent of negative control (+Dex) in assay [2] is 94.5% (inactive). The z-score in assay [2] was 1.18; in assay [3], 0.505 (inactive); in assay [4], 0.198 (inactive); in assay [7] (setting [8]) it was 0.0329 (inactive); in assay [7] (setting [9]) it was 0.189. Moreover, the EGFP object count in assay [5] was found to be 3. In addition, in assay [5], the EGFP/DsRed ratio is 0.0297 (inactive). The fraction signal in assay [6] was -0.008 (inactive).
As to `CCn1c(-c2nonc2N)nc2c(C#CC(C)(C)O)nc(OC[C@H](N)c3ccccc3)cc21`, the liver cell % of control in assay [1] came out at 91.7%. Moreover, the parasite % of control in assay [1] is 78.3% (inactive). Moreover, the percent of negative control (+Dex) in assay [2] was 106% (inactive). Further, the z-score in assay [2] was 1.86; in assay [3], 0.015 (inactive); in assay [4], -1.25 (inactive); in assay [7] (setting [8]), -0.101 (inactive); in assay [7] (setting [9]), 0.135. For the same molecule, in assay [5], the EGFP object count was 7.5. In assay [5], the EGFP/DsRed ratio is 0.207 (inactive). Also, in assay [6], the fraction signal is -0.0025 (inactive).
Molecule `CS(=O)(=O)Nc1ccc(N=Cc2c(O)[nH]c3ccccc23)cc1` returned a liver cell % of control in assay [1] of 95.2%. Further, the parasite % of control in assay [1] is 107% (inactive). Also, the percent of negative control (+Dex) in assay [2] was 108% (inactive). Also, the z-score in assay [2] is 1.36; in assay [3] it was 0.265 (inactive); in assay [4], 2.34 (inactive); in assay [7] (setting [8]), 1.4 (inactive); in assay [7] (setting [9]), -0.36. Further, the EGFP object count in assay [5] stood at 4. The EGFP/DsRed ratio in assay [5] is 0.123 (inactive). The fraction signal in assay [6] was -0.0045 (inactive).
For the molecule `C#Cc1cccc(Nc2ncnc3ccc(OCCCCNCCS(C)(=O)=O)cc23)c1`, in assay [1], the liver cell % of control is 80.2%. Also, in assay [1], the parasite % of control was 197% (inactive). Moreover, the percent of negative control (+Dex) in assay [2] was 70.5% (inactive). Moreover, the z-score was -1.95 in assay [2]; 0.035 (inactive) in assay [3]; -0.695 (inactive) in assay [4]; -0.125 (inactive) in assay [7] (setting [8]); -0.333 in assay [7] (setting [9]). In addition, the EGFP object count in assay [5] came out at 4. The EGFP/DsRed ratio in assay [5] was 0.148 (inactive). In assay [6], the fraction signal was 0.0175 (inactive).
